Measurements published in PubChem BioAssay AID1159580 (chemical genetic matrix, 2015).
The campaign covered roughly 5,500 compounds. About 2,000 (36%) were called active. Another 18% or so got no clear call; they are omitted. No stated cut-off is given here; in the data, active means normalized growth mostly below about 0.91 (no sharp cut-off); inconclusive means no clear call, values can overlap the other calls; inactive means mostly above about 0.92. Some of the results follow.

Assay: chemical genetic growth profiling, strain panel (AID 1159580);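 further: tested at 20 µM; growth read once vehicle control cultures reached saturation at 30 °C; 1 = growth at the plate median or of vehicle wells; lower values mean less growth of the strain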
Details: growth OD

Measured: normalized growth

CC1CC2C3CC(F)C4=CC(=O)C=CC4(C)C3(F)C(O)CC2(C)C1C(=O)COC(=O)C(C)(C)C (stereo not given)
inactive: S. cerevisiae deletion strains, locus YBR021W, strain FUR4, active compounds read low 0.903 | S. cerevisiae deletion strains, locus YBR229C, strain ROT2, active compounds read low 0.997 | S. cerevisiae deletion strains, locus YCL029C, strain bik1, active compounds read low 1.05 | S. cerevisiae deletion strains, locus YDL035C, strain GPR1, active compounds read low 0.871 | S. cerevisiae deletion strains, locus YDL074C, strain BRE1, active compounds read low 0.879 | S. cerevisiae deletion strains, locus YDL101C, strain DUN1, active compounds read low 1.01 | S. cerevisiae deletion strains, locus YDL185W, strain tfp1, active compounds read low 1.01 | S. cerevisiae deletion strains, locus YDL192W, strain arf1, active compounds read low 0.997 | S. cerevisiae deletion strains, locus YDR101C, strain arx1, active compounds read low 1.02 | S. cerevisiae deletion strains, locus YDR150W, strain NUM1, active compounds read low 0.977 | S. cerevisiae deletion strains, locus YDR162C, strain NBP2, active compounds read low 0.867 | S. cerevisiae deletion strains, locus YDR318W, strain mcm21, active compounds read low 1.01 | S. cerevisiae deletion strains, locus YDR388W, active compounds read low 1.04 | S. cerevisiae deletion strains, locus YDR502C, strain sam2, active compounds read low 1.02 | S. cerevisiae deletion strains, locus YEL061C, strain CIN8, active compounds read low 0.973 | S. cerevisiae deletion strains, locus YER110C, active compounds read low 1.04 | S. cerevisiae deletion strains, locus YER155C, strain BEM2, active compounds read low 1.04 | S. cerevisiae deletion strains, locus YER167W, strain BCK2, active compounds read low 0.992 | S. cerevisiae deletion strains, locus YGL078C, strain dbp3, active compounds read low 1.02 | S. cerevisiae deletion strains, locus YGL086W, strain mad1, active compounds read low 0.96 | S. cerevisiae deletion strains, locus YGL248W, strain PDE1, active compounds read low 0.927 | S. cerevisiae deletion strains, locus YGR078C, strain PAC10, active compounds read low 0.92 | S. cerevisiae deletion strains, locus YGR135W, strain pre9, active compounds read low 0.957 | S. cerevisiae deletion strains, locus YGR252W, strain gcn5, active compounds read low 0.849 | S. cerevisiae deletion strains, locus YHR030C, strain SLT2, active compounds read low 0.989 | S. cerevisiae deletion strains, locus YHR079C, strain IRE1 (second series), active compounds read low 1.03 | S. cerevisiae deletion strains, locus YHR094C, strain hxt1, active compounds read low 1.04 | S. cerevisiae deletion strains, locus YHR129C, strain ARP1, active compounds read low 0.964 | S. cerevisiae deletion strains, locus YHR200W, strain rpn10, active compounds read low 1.01 | S. cerevisiae deletion strains, locus YIL073C, strain SPO22, active compounds read low 0.954 | S. cerevisiae deletion strains, locus YIL125W, strain kgd1, active compounds read low 1.02 | S. cerevisiae deletion strains, locus YIR030C, strain dcg1, active compounds read low 1.03 | S. cerevisiae deletion strains, locus YJL095W, strain BCK1, active compounds read low 0.989 | S. cerevisiae deletion strains, locus YJL134W, strain LCB3, active compounds read low 1.01 | S. cerevisiae deletion strains, locus YJL168C, strain set2, active compounds read low 1.01 | S. cerevisiae deletion strains, locus YJL187C, strain SWE1 (second series), active compounds read low 0.934 | S. cerevisiae deletion strains, locus YJR043C, strain POL32, active compounds read low 0.892 | S. cerevisiae deletion strains, locus YKL009W, strain mrt4, active compounds read low 1.03 | S. cerevisiae deletion strains, locus YKL068W, active compounds read low 1.02 | S. cerevisiae deletion strains, locus YKL085W, strain MDH1 (second series), active compounds read low 1.01 | S. cerevisiae deletion strains, locus YKL085W, strain MDH1, active compounds read low 1.01 | S. cerevisiae deletion strains, locus YKR001C, strain vps1, active compounds read low 0.987 | S. cerevisiae deletion strains, locus YLR039C, strain RIC1, active compounds read low 0.804 | S. cerevisiae deletion strains, locus YLR058C, strain SHM2, active compounds read low 0.981 | S. cerevisiae deletion strains, locus YLR102C, strain apc9, active compounds read low 1.03 | S. cerevisiae deletion strains, locus YLR262C, strain YPT6, active compounds read low 0.872 | S. cerevisiae deletion strains, locus YLR268W, strain sec22, active compounds read low 0.985 | S. cerevisiae deletion strains, locus YLR330W, strain CHS5, active compounds read low 0.967 | S. cerevisiae deletion strains, locus YLR371W, strain rom2, active compounds read low 1.03 | S. cerevisiae deletion strains, locus YLR418C, strain cdc73, active compounds read low 0.953 | S. cerevisiae deletion strains, locus YML016C, strain PPZ1, active compounds read low 0.951 | S. cerevisiae deletion strains, locus YML032C, strain rad52, active compounds read low 1.03 | S. cerevisiae deletion strains, locus YML124C, strain tub3, active compounds read low 1.02 | S. cerevisiae deletion strains, locus YMR078C, strain ctf18, active compounds read low 1.04 | S. cerevisiae deletion strains, locus YMR223W, strain ubp8, active compounds read low 0.965 | S. cerevisiae deletion strains, locus YMR307W, strain GAS1, active compounds read low 0.922 | S. cerevisiae deletion strains, locus YNL067W, strain RPL9B, active compounds read low 0.989 | S. cerevisiae deletion strains, locus YNL128W, strain TEP1, active compounds read low 0.908 | S. cerevisiae deletion strains, locus YNL233W, strain BNI4, active compounds read low 0.919 | S. cerevisiae deletion strains, locus YNL250W, strain rad50, active compounds read low 1.01 | S. cerevisiae deletion strains, locus YNL271C, strain bni1, active compounds read low 1.02 | S. cerevisiae deletion strains, locus YNL298W, strain CLA4, active compounds read low 1.01 | S. cerevisiae deletion strains, locus YNL307C, strain MCK1, active compounds read low 1.03 | S. cerevisiae deletion strains, locus YNL322C, strain KRE1, active compounds read low 0.984 | S. cerevisiae deletion strains, locus YNR052C, strain pop2, active compounds read low 1.01 | S. cerevisiae deletion strains, locus YOL012C, strain htz1 1.01 | S. cerevisiae deletion strains, locus YOL147C, strain pex11, active compounds read low 1.03 | S. cerevisiae deletion strains, locus YOR069W, strain VPS5, active compounds read low 0.991 | S. cerevisiae deletion strains, locus YOR136W, strain idh2, active compounds read low 1.02 | S. cerevisiae deletion strains, locus YOR144C, strain elg1, active compounds read low 1.03 | S. cerevisiae deletion strains, locus YOR184W, strain ser1, active compounds read low 0.974 | S. cerevisiae deletion strains, locus YOR316C, strain cot1, active compounds read low 1.03 | S. cerevisiae deletion strains, locus YPL055C, strain LGE1, active compounds read low 0.843 | S. cerevisiae deletion strains, locus YPL241C, strain CIN2, active compounds read low 0.992 | S. cerevisiae deletion strains, locus YPR119W, strain clb2, active compounds read low 1.03 | S. cerevisiae deletion strains, locus YPR141C, strain kar3, active compounds read low 1.02 | S. cerevisiae deletion strains, locus YPR163C, strain tif3, active compounds read low 1.03 | S. cerevisiae deletion strains, locus YPR167C, strain met16, active compounds read low 1.01 | S. cerevisiae deletion strains, strain wtn01, active compounds read low 0.983
active: S. cerevisiae deletion strains, locus YDL134C, strain PPH21, active compounds read low 0.873 | S. cerevisiae deletion strains, locus YIL066C, strain RNR3, active compounds read low 0.852 | S. cerevisiae deletion strains, locus YLR342W, strain FKS1 (second series), active compounds read low 0.758 | S. cerevisiae deletion strains, locus YOL006C, strain TOP1, active compounds read low 0.509 | S. cerevisiae deletion strains, locus YOR061W, strain CKA2, active compounds read low 0.878 | S. cerevisiae strains, strain wild type, active compounds read low 0.876
